Screens deposited in PubChem BioAssay by National Center for Advancing Translational Sciences (NCATS).
Hits are enriched below; roughly 11% of the tested compounds scored in any of these assays.
PNC inhibitor: High Content Assay for Compounds that inhibit the Assembly of the Perinucleolar Compartment | 3.1% of 140,000 active | PC3M PTB-GFP, PNC prevalence imaging, 16 h; active compounds read low | AID 2417, 2010 | activity change (PNC), negative = inhibition, % at 10 µM;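 active = readout at or below -70, meaning at least 70% loss of cells showing the perinucleolar compartment, a nuclear body marking cancer cells; inconclusive = readout between -30 and a set limit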;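 note: plate controls were DMSO wells for no effect and camptothecin positive control wells for full effect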
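PC3M cells stably expressing PTB-GFP, 750–1000 cells/well, treated 16 h at 37 °C with compound (23 nl of library stock), in duplicate. After paraformaldehyde fixation and Hoechst stain, imaged at 20x; PNC prevalence scored by image analysis.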
JMJD2E inh: qHTS Assay for Inhibitors of Human Jumonji Domain Containing 2E (JMJD2E); JMJD2E catalytic domain, FDH-coupled NADH fluorescence (FDH is formaldehyde dehydrogenase); Lysine-specific demethylase 4E (Homo sapiens), B2RXH2; 1.6% of 230,000 active; AID 2147, 2009; Potency, µM (doses to about 57.1 µM), inactives show at the top dose activity change, negative = inhibition, actives largely listed as inhibitors;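 note: potency is the fitted concentration of half-maximal effect; 0% = wells with enzyme and -100% = buffer wells without enzyme; nearly all actives have a fitted effect of over 50% in size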
Target sequence (B2RXH2 1-337 limits assumed): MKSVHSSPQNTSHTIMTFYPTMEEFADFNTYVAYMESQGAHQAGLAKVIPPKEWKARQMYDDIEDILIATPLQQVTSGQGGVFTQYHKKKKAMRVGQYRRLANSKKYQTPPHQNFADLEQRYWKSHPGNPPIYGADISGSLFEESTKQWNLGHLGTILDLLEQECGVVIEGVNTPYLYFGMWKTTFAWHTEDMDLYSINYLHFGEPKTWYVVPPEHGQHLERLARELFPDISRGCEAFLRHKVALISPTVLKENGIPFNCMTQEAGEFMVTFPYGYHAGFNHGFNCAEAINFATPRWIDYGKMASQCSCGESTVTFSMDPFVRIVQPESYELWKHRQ
HPGD block: qHTS Assay for Inhibitors of HPGD (15-Hydroxyprostaglandin Dehydrogenase); 15-hydroxyprostaglandin dehydrogenase [NAD(+)] (Homo sapiens), P15428; purified HPGD, NADH fluorescence kinetic, PGE2 substrate; Potency, µM, without a hit: at the highest dose activity change, negative = inhibition, hits mostly inhibitors; 4.3% of 150,000 active; note: potency is the fitted concentration of half-maximal effect
Target sequence (P15428 whole entry, looked up): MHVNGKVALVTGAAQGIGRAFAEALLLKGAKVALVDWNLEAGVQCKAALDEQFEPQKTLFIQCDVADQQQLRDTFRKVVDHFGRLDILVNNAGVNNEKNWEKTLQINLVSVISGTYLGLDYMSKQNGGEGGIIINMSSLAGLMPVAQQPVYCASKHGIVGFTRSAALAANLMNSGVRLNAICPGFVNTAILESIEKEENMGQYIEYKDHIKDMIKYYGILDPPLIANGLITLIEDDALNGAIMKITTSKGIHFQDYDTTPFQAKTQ
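NADH formation kinetics: reaction with 30 uM PGE2 and 1 mM NAD+ (final), 20 nM enzyme, Tris-HCl pH 8 with Tween 20, after 15 min compound preincubation at room temperature. Fluorescence change, last versus first of five reads.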
ALDH1A1 inh: qHTS Assay for Inhibitors of Aldehyde Dehydrogenase 1 (ALDH1A1) | Aldehyde dehydrogenase 1A1 (Homo sapiens), P00352 | Purified ALDH1A1, NADH fluorescence, propionaldehyde substrate | Potency, µM (highest dose often 75.3 µM), inactives show at the top dose activity, negative = inhibition, usual class: inhibitors | 7.3% of 220,000 active | AID 1030, 2008;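 note: potency is the fitted concentration of half-maximal effect; plate controls were no enzyme wells and a reference inhibitor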
The depositor's hits bear a star; [ ] = remark or other dose. Unless noted, calls come from the whole dose curve; as a rule, active = well fitted inhibition curve with a large enough effect (not every such curve was filed as active); inconclusive = small, poorly fitted or top-dose-only effect, or another doubt; inactive = no such curve, though single readings can be large or run the other way. Unless noted, % is set by controls: 0 for no effect and ±100 for the full control effect.

Results for COc1ccc(NC(=O)CCCN2C(=O)C3C4C=CC(C4)C3C2=O)c(OC)c1 (stereo unspecified) ?
PNC inhibitor: inconclusive; JMJD2E inh: -2%; HPGD block: -5%; ALDH1A1 inh: 13µM*

How did Cc1ccc(C)c(NC(=S)NCCN(C2CCCCC2)C2CCCC2)c1 do in these assays?
JMJD2E inh: 0%; ALDH1A1 inh: -5%

How did O=C1NCCCC2c3c(cc(Br)c(O)c3Br)OC12N1CCOCC1 (stereo unspecified) do in these assays?
PNC inhibitor: -2; JMJD2E inh: inconclusive; HPGD block: 32µM*; ALDH1A1 inh: 3.2µM*

How did Cc1csc(SCC(=O)Nc2ccc(S(=O)(=O)N3CCCC3)cc2)n1 do in these assays?
PNC inhibitor: 15; JMJD2E inh: -1%; HPGD block: -18%; ALDH1A1 inh: 14µM*

How did CCC(=O)Nc1cc(C(=O)O)ccc1Sc1ccc(Cl)cc1 do in these assays?
JMJD2E inh: -6%; ALDH1A1 inh: -2%

How did CCN(C(=O)CN(C)Cc1cccc(Cl)c1Cl)c1c(N)n(Cc2ccccc2)c(=O)[nH]c1=O do in these assays?
PNC inhibitor: -98*; JMJD2E inh: -1%; HPGD block: -15%; ALDH1A1 inh: 8%

Results for C/C(=N/OC(=O)c1ccc(C)cc1)c1cccs1 ?
PNC inhibitor: 37; JMJD2E inh: 6%; HPGD block: -10%; ALDH1A1 inh: -3%

What do the screens show for `O=[N+]([O-])c1ccc(CCO)cc1`?
HPGD block: -5%; ALDH1A1 inh: -5%

How did CCc1nnc(N/N=C/c2ccc(N3CCC(C)CC3)c([N+](=O)[O-])c2)n1N do in these assays?
PNC inhibitor: 1; JMJD2E inh: inconclusive; HPGD block: -8%; ALDH1A1 inh: 22µM*

Results for O=C(O)CSC(=S)N1CCCC1 ?
JMJD2E inh: 1%

How did O=C(c1ccco1)N1CCC2(CCN(Cc3nccs3)CC2)CC1 do in these assays?
HPGD block: -3%; ALDH1A1 inh: -7%

How did COc1ccc(CNC(=O)CN(Cc2ccc(F)cc2)C(=O)c2csnn2)cc1 do in these assays?
JMJD2E inh: -6%; ALDH1A1 inh: inconclusive

Results for COc1ccc(-n2c(C)nc3cc(C(=O)NCc4ccco4)ccc32)cc1 ?
PNC inhibitor: 16; JMJD2E inh: -10%; HPGD block: 8.9µM*; ALDH1A1 inh: inconclusive

What do the screens show for `CCCOC(=O)CN1C(=O)c2ccccc2C1=O`?
PNC inhibitor: -13; JMJD2E inh: -3%; HPGD block: -6%; ALDH1A1 inh: 22µM*

What do the screens show for `CC1=NNC(=O)C1CCC(=O)N/N=C/C(Br)=C/c1ccccc1` (stereo unspecified)?
PNC inhibitor: -115*; JMJD2E inh: -8%; ALDH1A1 inh: inconclusive

How did CC(C)CC(=O)NC(=S)Nc1ccc(NC(=O)c2ccco2)cc1 do in these assays?
PNC inhibitor: 8; JMJD2E inh: -7%; HPGD block: 14µM*; ALDH1A1 inh: -7%

What do the screens show for `N#C/C(=C1\C(=O)Nc2c(Cl)cc(Cl)cc21)c1nnc2n1CCCCC2`?
PNC inhibitor: inconclusive; JMJD2E inh: inconclusive; HPGD block: -23%; ALDH1A1 inh: 3.5µM*

What do the screens show for `CC(C)CNS(=O)(=O)c1ccc(CCC(=O)NCc2ccco2)cc1`?
PNC inhibitor: 0; JMJD2E inh: -3%; HPGD block: -21%; ALDH1A1 inh: 2µM*

Results for O=C(Cn1nc(-c2ccc(F)cc2)ccc1=O)Nc1ccc(C(=O)NC2CC2)cc1 ?
PNC inhibitor: 37; JMJD2E inh: -2%; HPGD block: 28µM*; ALDH1A1 inh: 5%

How did Cc1nnc(N/N=C/c2cc([N+](=O)[O-])c(N3CCC(C)CC3)cc2N2CCC(C)CC2)n1N do in these assays?
PNC inhibitor: -30; JMJD2E inh: inconclusive; HPGD block: 25µM*; ALDH1A1 inh: 7.1µM*

How did CS(=O)(=O)Nc1ccc(Nc2c3ccccc3nc3ccccc23)cc1 do in these assays?
HPGD block: -13%; ALDH1A1 inh: 6%[13.5 µM]

What do the screens show for `CCN(CC(=O)NCc1cccs1)C(=O)c1cccc(S(=O)(=O)N2CCc3ccccc32)c1`?
JMJD2E inh: -5%; ALDH1A1 inh: 6%

What do the screens show for `Cn1cc(Cl)c(C(=O)N/N=C/c2ccc(OS(=O)(=O)c3ccccc3)cc2)n1`?
PNC inhibitor: -100*; JMJD2E inh: -1%; HPGD block: inconclusive; ALDH1A1 inh: inconclusive

What do the screens show for `Cc1ccc(C(=O)NNC(=S)NC(=O)c2ccc(Cl)cc2)cc1`?
PNC inhibitor: 70; JMJD2E inh: -84%; HPGD block: -16%; ALDH1A1 inh: -8%

Results for COc1ccc(CN2CCN(CC(O)Cn3c4ccccc4c4ccccc43)CC2)cc1 (stereo unspecified) ?
PNC inhibitor: -102*; JMJD2E inh: -5%; HPGD block: -8%; ALDH1A1 inh: 4%

Results for CCCC1OC2CC3C4CCC5=CC(=O)C=CC5(C)C4C(O)CC3(C)[C@]2(C(=O)CO)O1 (stereo partly specified) ?
JMJD2E inh: 5%; HPGD block: -8%; ALDH1A1 inh: -3%

Results for COc1cc(C)ccc1OCCCOc1c(Cl)cccc1Cl ?
PNC inhibitor: 10; JMJD2E inh: 3%; HPGD block: 11µM*; ALDH1A1 inh: -10%

Results for CCOc1ccc2nc(SCC(=O)Nc3cc4c(cc3C(C)=O)OCO4)[nH]c2c1 ?
PNC inhibitor: 57; JMJD2E inh: -26%; HPGD block: -24%; ALDH1A1 inh: 25µM*

Results for CCCCNC(=S)NNC(=O)c1nn(C)cc1Cl ?
PNC inhibitor: 15; JMJD2E inh: inconclusive; HPGD block: -9%; ALDH1A1 inh: 9%

How did Cc1ccc(/C=N/Nc2cccc3cccnc23)c(O)c1 do in these assays?
PNC inhibitor: 22; JMJD2E inh: -7%; ALDH1A1 inh: 5%

How did O=C(Nc1ccc(F)cc1)C(c1ccccc1)N1CCN(S(=O)(=O)c2c(F)cccc2F)CC1 (stereo unspecified) do in these assays?
PNC inhibitor: 0; JMJD2E inh: 3%; HPGD block: -8%; ALDH1A1 inh: 7.9µM*

What do the screens show for `O=C(O)CNC(=O)c1ccc(CO)o1`?
HPGD block: -12%; ALDH1A1 inh: inconclusive

Results for O=S(=O)(c1ccc(Cl)c(NC(=S)Nc2ccccc2N2CCOCC2)c1)N1CCOCC1 ?
PNC inhibitor: inconclusive; JMJD2E inh: 3%; HPGD block: -8%; ALDH1A1 inh: 20µM*

How did O=C1CSc2ccccc2N1Cc1ccccc1F do in these assays?
PNC inhibitor: inconclusive; JMJD2E inh: 6%; HPGD block: -31%; ALDH1A1 inh: 22µM*

How did CC(C)C[C@@H](CC(=O)N[C@@H](CCCN)CC(=O)N[C@@H]1CCCC[C@H]1C(=O)N[C@H](CC(=O)N[C@@H](CCC(=O)O)CC(=O)O)Cc1c[nH]c2ccccc12)NC(=O)[C@@H]1CNCC[C@H]1N do in these assays?
JMJD2E inh: -30%; HPGD block: -7%; ALDH1A1 inh: -7%
